# Experimental data reported in PubChem BioAssay (Tox21).
# Records with an inconclusive call do not appear. Where a call stands in place of a potency, no number is given. Values without a mark were called inactive. Activity calls are given as the source filed them. Unless noted, calls come from the whole dose curve.
# How the values were obtained:
# [1] = molecular target: Peroxisome proliferator-activated receptor delta (Homo sapiens) (UniProt Q03181); assay: qHTS assay to identify small molecule agonists of the peroxisome proliferator-activated receptor delta (PPARd) signaling pathway (AID 743212)
# Chain of Peroxisome proliferator-activated receptor delta (Homo sapiens) (Q03181 whole entry, looked up): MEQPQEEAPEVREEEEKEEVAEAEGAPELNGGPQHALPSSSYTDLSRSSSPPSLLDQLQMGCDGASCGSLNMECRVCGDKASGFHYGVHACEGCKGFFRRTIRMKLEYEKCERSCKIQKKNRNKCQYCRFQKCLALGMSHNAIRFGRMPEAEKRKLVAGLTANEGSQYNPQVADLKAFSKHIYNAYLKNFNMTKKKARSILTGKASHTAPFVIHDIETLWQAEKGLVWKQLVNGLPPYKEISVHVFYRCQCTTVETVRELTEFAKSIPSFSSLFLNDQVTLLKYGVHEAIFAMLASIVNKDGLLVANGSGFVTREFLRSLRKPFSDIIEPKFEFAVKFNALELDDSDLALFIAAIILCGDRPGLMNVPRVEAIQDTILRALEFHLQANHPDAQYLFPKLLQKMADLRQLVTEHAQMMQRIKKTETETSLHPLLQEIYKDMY
# Outline: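 HEK293H PPARd-bla cells; 5 h preincubation 37 C/5% CO2; compound (DMSO) 37 C; LiveBLAzer B/G FRET substrate 2 h RT; fluorescence intensity.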
# [2] = molecular target: Peroxisome proliferator-activated receptor delta (Homo sapiens) (UniProt Q03181); assay: qHTS assay to identify small molecule antagonists of the peroxisome proliferator-activated receptor delta (PPARd) signaling pathway (AID 743215; active = well fitted inhibition curve with a large enough effect in the signal ratio in the repeat runs, not every such curve was filed as active; the % refers to the signal ratio;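 note: cells stimulated with agonist L165041 at 300 nM final during compound exposure; series mostly up to about 62 µM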)
# Outline: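 With L165041 present at 300 nM final, compounds were incubated 17 h at 37 C on PPARd UAS-bla HEK293H cells. A FRET-based beta-lactamase substrate was then applied for 2 h at room temperature and fluorescence intensity recorded.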
# [3] = molecular target: Bile acid receptor (Homo sapiens) (UniProt Q96RI1); assay: qHTS assay to identify small molecule antagonists of the farnesoid-X-receptor (FXR) signaling pathway (AID 743217; active = well fitted inhibition curve with a large enough effect in the signal ratio in the repeat runs, not every such curve was filed as active; the % refers to the signal ratio; note: potency is the fitted concentration of half-maximal effect)
# Chain of Bile acid receptor (Homo sapiens) (Q96RI1 whole entry, looked up): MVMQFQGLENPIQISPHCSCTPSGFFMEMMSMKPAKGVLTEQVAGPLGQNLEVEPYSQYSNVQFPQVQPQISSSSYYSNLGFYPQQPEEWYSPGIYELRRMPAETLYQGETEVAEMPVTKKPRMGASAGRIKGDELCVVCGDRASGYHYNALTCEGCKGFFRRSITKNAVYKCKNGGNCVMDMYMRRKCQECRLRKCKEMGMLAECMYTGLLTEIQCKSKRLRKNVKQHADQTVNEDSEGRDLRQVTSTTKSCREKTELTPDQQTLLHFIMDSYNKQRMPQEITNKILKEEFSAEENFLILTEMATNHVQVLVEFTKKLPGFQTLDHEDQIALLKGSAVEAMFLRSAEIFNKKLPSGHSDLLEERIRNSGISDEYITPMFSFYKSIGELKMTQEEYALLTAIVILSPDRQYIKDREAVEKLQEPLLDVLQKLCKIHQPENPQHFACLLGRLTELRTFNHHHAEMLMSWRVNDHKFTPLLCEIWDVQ
# Outline: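 In this cell-based antagonist screen, inhibition of CDCA-driven (50 uM final) UAS-beta-lactamase expression in HEK 293T cells was measured by FRET fluorescence following 16 h compound exposure at 37 °C.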
# [4] = qHTS assay to identify small molecule agonists of the farnesoid-X-receptor (FXR) signaling pathway - cell viability counter screen (AID 743218; active = well fitted curve in the direction sought with a large enough effect in the repeat runs; an effect the other way counts as inactive or inconclusive; note: nearly all actives have a fitted effect of over 45% in size; note: potency is the fitted concentration of half-maximal effect)
# Outline: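 After 16 h at 37 C with test compounds, FXR-bla HEK 293T cells were given LiveBLAzer B/G substrate for 2 h at RT and then CellTiter-Glo; luminescence was taken after 30 min.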
# [5] = molecular target: Bile acid receptor (Homo sapiens) (UniProt Q96RI1); assay: qHTS assay to identify small molecule agonists of the farnesoid-X-receptor (FXR) signaling pathway (AID 743220; active = well fitted activation curve with a large enough effect in the signal ratio in the repeat runs, not every such curve was filed as active; the % refers to the signal ratio)
# Outline: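 Beta-lactamase reporter under UAS control in GeneBLAzer FXR HEK 293T cells (5000/well) measured with LiveBLAzer FRET substrate after 2 h at room temperature. Compound exposure lasted 16 h at 37C.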
# [6] = molecular target: Vitamin D3 receptor (Homo sapiens) (UniProt P11473); assay: qHTS assay to identify small molecule agonists of the vitamin D receptor (VDR) signaling pathway (AID 743222)
# Chain of Vitamin D3 receptor (Homo sapiens) (P11473 whole entry, looked up): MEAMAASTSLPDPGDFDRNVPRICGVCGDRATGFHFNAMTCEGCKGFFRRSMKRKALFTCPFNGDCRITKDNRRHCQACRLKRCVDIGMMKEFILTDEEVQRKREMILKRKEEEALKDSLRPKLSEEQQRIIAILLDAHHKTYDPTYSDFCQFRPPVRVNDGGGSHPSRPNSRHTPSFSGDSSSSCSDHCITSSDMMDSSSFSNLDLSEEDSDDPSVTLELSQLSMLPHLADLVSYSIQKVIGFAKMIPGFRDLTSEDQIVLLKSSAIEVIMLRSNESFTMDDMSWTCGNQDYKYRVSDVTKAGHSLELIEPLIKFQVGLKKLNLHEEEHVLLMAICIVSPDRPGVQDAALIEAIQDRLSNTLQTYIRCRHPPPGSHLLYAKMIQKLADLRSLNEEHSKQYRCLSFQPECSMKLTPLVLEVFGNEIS
# Outline: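 VDR-bla cells were seeded, left 4 h, treated with compounds in DMSO for 16 h, incubated 2 h at RT with B/G FRET substrate, and read for fluorescence.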
# [7] = molecular target: Vitamin D3 receptor (Homo sapiens) (UniProt P11473); assay: qHTS assay to identify small molecule antagonists of the vitamin D receptor (VDR) signaling pathway (AID 743223; active = well fitted inhibition curve with a large enough effect in the signal ratio in the repeat runs, not every such curve was filed as active; the % refers to the signal ratio)
# Outline: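 Beta-lactamase reporter read-out: FRET substrate fluorescence after 2 h at room temperature, following 16 h exposure of VDR-bla cells to test compound plus 3 nM (final) 1alpha,25-dihydroxyvitamin D3 agonist at 37C.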
# [8] = qHTS assay to identify small molecule antagonists of the peroxisome proliferator-activated receptor delta (PPARd) signaling pathway - cell viability counter screen (AID 743213; active = well fitted curve in the direction sought with a large enough effect in the repeat runs; an effect the other way counts as inactive or inconclusive; note: nearly all actives have a fitted effect of over 50% in size; note: potency is the fitted concentration of half-maximal effect)
# Outline: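 PPARd-bla HEK293H cells were treated with compounds plus agonist L165041 (300 nM final) for 17 h at 37 C. Viability was then read in the same wells by CellTiter-Glo luminescence after 30 min at room temperature.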
# [9] = qHTS assay to identify small molecule antagonists of the farnesoid-X-receptor (FXR) signaling pathway - cell viability counter screen (AID 743221; active = well fitted cell-killing curve with a large enough effect in the repeat runs, not every such curve was filed as active; note: nearly all actives have a fitted effect of over 50% in size; note: potency is the fitted concentration of half-maximal effect)
# Outline: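 HEK 293T FXR-bla cells, 5 h pre-incubation; compound + CDCA 50 uM final, 16 h, 37 C; beta-lactamase FRET read first, then CellTiter-Glo luminescence, 30 min RT.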
smiles,measurement,setting,value
CCN(CC)c1ccc2c(-c3ccc(S(=O)(=O)O)cc3S(=O)(=O)[O-])c3ccc(=[N+](CC)CC)cc-3oc2c1,Potency,[1],inactive
same,Potency,[2],inactive
same,Potency,[3],inactive
same,Potency,[4],inactive
same,Potency,[5],inactive
same,Potency,[6],inactive
same,Potency,[7],inactive
Cc1c(C)c([N+](=O)[O-])c(C(C)(C)C)c([N+](=O)[O-])c1C,Potency,[1],inactive
same,Potency,[8],inactive
same,Potency,[2],inactive
same,Potency,[4],inactive
same,Potency,[9],inactive
Cc1cc(-c2ccc(N=Nc3cc(S(=O)(=O)O)c4ccccc4c3N)c(C)c2)ccc1N=Nc1cc(S(=O)(=O)O)c2ccccc2c1N,Potency,[1],inactive
same,Potency,[4],inactive
same,Potency,[9],inactive
same,Potency,[6],inactive
CN1CCCCC1CCN1c2ccccc2Sc2ccc(S(C)=O)cc21 (centres undefined),Potency,[1],inactive
same,Potency,[2],inactive
same,Potency,[4],inactive
same,Potency,[9],inactive
O=C(O)c1cc(O)c2ccccc2c1O,Potency,[1],inactive
same,Potency,[3],inactive
same,Potency,[9],inactive
c1ccc(C(O[C@@H]2CCCN(CCc3ccc4c(c3)OCO4)C2)c2ccccc2)cc1,Potency,[1],inactive
same,Potency,[8],inactive
same,Potency,[9],inactive
C#C[C@]1(OC(C)=O)CC[C@H]2[C@@H]3CCC4=C[C@@H](OC(C)=O)CC[C@@H]4[C@H]3CC[C@@]21C,Potency,[1],inactive
same,Potency,[8],inactive
same,Potency,[2],inactive
same,Potency,[4],inactive
same,Potency,[9],inactive
same,Potency,[6],inactive
COC(=O)C1=C(C)NC(C)=C(C(=O)OCCN2CCN(C(c3ccccc3)c3ccccc3)CC2)C1c1cccc([N+](=O)[O-])c1 (centres undefined),Potency,[3],11.9 µM (active)
COc1c(C)c2c(c(O)c1C/C=C(\C)CCC(=O)OCCN1CCOCC1)C(=O)OC2,Potency,[1],inactive
same,Potency,[3],1.5 µM (active)
same,Potency,[5],inactive
same,Potency,[6],inactive
O=C(c1ccc(O)c(O)c1)c1ccc(O)cc1O,Potency,[8],inactive
same,Potency,[4],inactive
same,Potency,[9],inactive
Cc1cc(C(C)(C)C)c(O)c(C)c1Cn1c(=O)n(Cc2c(C)cc(C(C)(C)C)c(O)c2C)c(=O)n(Cc2c(C)cc(C(C)(C)C)c(O)c2C)c1=O,Potency,[1],inactive
same,Potency,[8],inactive
same,Potency,[2],inactive
same,Potency,[3],19.5 µM (active)
same,Potency,[5],inactive
same,Potency,[9],inactive
same,Potency,[7],inactive
C#C[C@]1(OC(C)=O)CC[C@H]2[C@@H]3CCC4=C/C(=N/O)CC[C@@H]4[C@H]3CC[C@@]21CC,Potency,[1],inactive
same,Potency,[8],inactive
same,Potency,[2],inactive
same,Potency,[5],inactive
C=C(C)C(=O)OCCCCCCCCCC,Potency,[8],39.2 µM (active)
same,Potency,[3],inactive
same,Potency,[7],inactive
O=c1[nH]c(=O)n([C@H]2C[C@H](O)[C@@H](CO)O2)cc1F,Potency,[1],inactive
same,Potency,[2],inactive
same,Potency,[4],13.3 µM (active)
same,Potency,[9],11.9 µM (active)
same,Potency,[6],inactive
same,Potency,[7],inactive
CCC(C)n1ncn(-c2ccc(N3CCN(c4ccc(OC[C@H]5CO[C@](Cn6cncn6)(c6ccc(Cl)cc6Cl)O5)cc4)CC3)cc2)c1=O (some centres undefined),Potency,[1],inactive
same,Potency,[8],2.11 µM (active)
same,Potency,[9],inactive
same,Potency,[6],inactive
same,Potency,[7],inactive
CC(C)=CCNc1ncnc2c1ncn2[C@@H]1O[C@H](CO)[C@@H](O)[C@H]1O,Potency,[1],inactive
same,Potency,[2],inactive
same,Potency,[5],inactive
same,Potency,[6],inactive
same,Potency,[7],inactive
CC(C)(C)C1CCC(=O)CC1,Potency,[1],inactive
same,Potency,[3],inactive
same,Potency,[4],inactive
same,Potency,[9],inactive
same,Potency,[6],inactive
same,Potency,[7],inactive
CN1CCN2c3ccccc3Cc3ccccc3C2C1 (centres undefined),Potency,[4],inactive
same,Potency,[6],inactive
same,Potency,[7],inactive
